Source: PubChem BioAssay (NCATS)
Several values for one entry are separate records, joined by “and”; a condition that tells them apart may be missing. Equal values may be shown once. Results filed as inconclusive are left out. Activity calls are given as the source filed them. Unless noted, calls come from the whole dose curve; as a rule, active = well fitted curve in the direction sought with a large enough effect; inconclusive = small, poorly fitted or top-dose-only effect, or another doubt; inactive = no such curve, though single readings can be large; an effect the other way counts as inactive or inconclusive.

How the values were obtained:
[1] = qHTS assay for small molecule disruptors of the mitochondrial membrane potential - 5 hr assay (AID 651755; calls by dose curve; note: % is set by controls: 0 for no effect and ±100 for the full control effect; nearly all actives have a fitted effect of over 40% in size)
In short: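 Membrane-potential dye readout: red aggregate (540 ex/590 em) versus green monomer (490 ex/535 em) fluorescence after 30 min dye loading, following 5 hr compound exposure at 37C of overnight-plated HepG2 cells.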

[2] = target: Tumor necrosis factor (Homo sapiens) (UniProt P01375); assay: qHTS assay to identify small molecules that stimulate Tumor Necrosis Factor-alpha (TNF-alpha) secretion (AID 651757; active = well fitted curve in the direction sought with a large enough effect in the signal ratio; the % refers to the signal ratio; note: 0% is about no effect)
In short: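 Secreted TNF-alpha quantified by TR-FRET sandwich of two labeled anti-TNF-alpha antibodies, incubated 3 hr at room temperature. Preceded by 17 hr, 37 C compound treatment of THP-1 cells at 3000 cells/well.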

[3] = qHTS assay to identify small molecules that stimulate interleukin-8 (IL-8) secretion (AID 651758; active = well fitted activation curve with a large enough effect in the signal ratio; the % refers to the signal ratio; note: 0% is about no effect)
In short: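 Secreted IL-8 measured homogeneously by TR-FRET (two labelled anti-IL-8 antibodies, 1-3 h at room temperature) after a 16 h, 37 C compound treatment of THP-1 cells at 2000 cells/well.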

[4] = qHTS assay for environmental chemicals that activate the Aryl hydrocarbon Receptor (AhR) signaling pathway (AID 651777); settings: 1A2-DRE human hepatoma cells, luciferase, 24 h; activation: stronger effect = higher value; note: % of control where 0% means no effect; nearly all actives have a fitted effect of over 15% in size
In short: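 Measured luciferase activity, read 30 min after One-Glo addition at room temperature, from human hepatoma cells bearing a dioxin response element–CYP1A2 promoter reporter and exposed to compound for 24 hr at 37 C.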

[5] = target: Peroxisome proliferator-activated receptor alpha (Homo sapiens) (UniProt Q07869); assay: qHTS assay for small molecule agonists of the peroxisome proliferator-activated receptor alpha (PPARalpha) signaling pathway (AID 651778); settings: PathHunter PPARalpha complementation, chemiluminescence, 6 h; stronger effect = higher value; note: % of control where 0% means no effect
In short: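 Chemiluminescence from complemented enzyme reported PPARalpha activation in cells after 6 hr of compound treatment at 37 C. The detection reagent was incubated for 60 min at room temperature, and compounds were scored as agonists.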

[6] = target: Nuclear receptor ROR-gamma (Homo sapiens) (UniProt P51449); assay: qHTS assay for small molecule antagonists of the retinoid-related orphan receptor gamma (ROR-gamma) signaling pathway (AID 651802);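 note: CHO cells with doxycycline-induced ROR-gamma expression; luciferase reporter luminescence driven by ROR response element; series mostly up to about 92 µM; % is set by controls: 0 for no effect and ±100 for the full control effect; nearly all actives have a fitted effect of over 60% in size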
In short: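 Luminescence (One-Glo, 30 min RT) measured 16 h after compound addition and doxycycline induction at 37C. Reporter: RORE-luciferase under TET-inducible ROR-gamma in CHO cells.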

[7] = qHTS assay for small molecule agonists of the antioxidant response element (ARE) signaling pathway measured by Nrf2-dependant transcriptional activity (AID 720636; active = well fitted curve in the direction sought with a large enough effect in the repeat runs; an effect the other way counts as inactive or inconclusive;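 note: HepG2 cells with an ARE-driven luciferase reporter; % of control where 0% means no effect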)
In short: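 In HepG2 cells engineered with an Nrf2-responsive luciferase gene, ARE induction was quantified as luminescence after 16 hr compound treatment at 37 C.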

[8] = qHTS assay for small molecule antagonists of the retinoid-related orphan receptor gamma (ROR-gamma) signaling pathway - cell viability counter screen (AID 720652; active = well fitted curve in the direction sought with a large enough effect in the repeat runs; an effect the other way counts as inactive or inconclusive;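 note: CHO reporter cells with doxycycline-induced ROR-gamma expression; series mostly up to about 92 µM; compound exposure lasted 16 hr before ATP read; % is set by controls: 0 for no effect and ±100 for the full control effect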)
In short: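 Cytotoxicity counter screen: intracellular ATP (CellTiter-Glo luminescence) measured in the doxycycline-induced CHO RORE-luciferase reporter line after 16 hr compound exposure at 37 C, 5% CO2.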

[9] = qHTS assay for small molecule agonists of the antioxidant response element (ARE) signaling pathway measured by Nrf2-dependant transcriptional activity - cell viability counter screen (AID 720653; active = well fitted curve in the direction sought with a large enough effect in the repeat runs; an effect the other way counts as inactive or inconclusive; note: % is set by controls: 0 for no effect and ±100 for the full control effect); settings: ARE-bla HepG2 viability, CellTiter-Glo ATP luminescence, 16 h; stronger effect = lower value
In short: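 Cytotoxicity counter screen: intracellular ATP quantified by CellTiter-Glo luminescence in the same ARE-bla HepG2 plates, after 16 h compound exposure and a 2 h beta-lactamase substrate step.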

[10] = qHTS assay for cell viability of HEK293 cells (AID 743288); settings: ATP luminescence (CellTiter-Glo), 18 h, stronger effect = lower value; note: % is set by controls: 0 for no effect and ±100 for the full control effect; nearly all actives have a fitted effect of over 50% in size
In short: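 Viable-cell counts were inferred from luciferase-based ATP content in HEK293 cells seeded at 2,000/well, pre-incubated ≥5 h, then dosed with DMSO-solubilised compounds for 18 h at 37 C.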

Nuclear receptor ROR-gamma (Homo sapiens), sequence (P51449 whole entry, looked up): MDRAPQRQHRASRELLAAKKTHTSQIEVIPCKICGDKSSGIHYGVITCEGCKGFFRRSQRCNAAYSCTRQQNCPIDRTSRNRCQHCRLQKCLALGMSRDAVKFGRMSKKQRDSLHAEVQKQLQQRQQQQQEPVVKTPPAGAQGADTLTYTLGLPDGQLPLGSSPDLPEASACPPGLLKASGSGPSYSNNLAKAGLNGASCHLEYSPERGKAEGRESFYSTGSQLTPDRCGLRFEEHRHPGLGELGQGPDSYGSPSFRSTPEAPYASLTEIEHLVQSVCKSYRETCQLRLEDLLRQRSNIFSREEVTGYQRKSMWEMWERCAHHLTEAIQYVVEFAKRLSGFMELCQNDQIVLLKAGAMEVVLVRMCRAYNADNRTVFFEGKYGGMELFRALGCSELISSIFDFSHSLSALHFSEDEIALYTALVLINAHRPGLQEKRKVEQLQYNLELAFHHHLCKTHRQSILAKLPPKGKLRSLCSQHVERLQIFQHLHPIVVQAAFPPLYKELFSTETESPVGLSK
Tumor necrosis factor (Homo sapiens), sequence (P01375 whole entry, looked up): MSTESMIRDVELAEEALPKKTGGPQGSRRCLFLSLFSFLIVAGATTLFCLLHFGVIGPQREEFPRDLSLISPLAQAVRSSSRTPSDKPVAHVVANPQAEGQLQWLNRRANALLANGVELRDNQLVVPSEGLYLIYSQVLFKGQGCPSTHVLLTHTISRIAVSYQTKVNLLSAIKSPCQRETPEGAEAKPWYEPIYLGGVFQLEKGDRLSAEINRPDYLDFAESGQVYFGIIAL
Peroxisome proliferator-activated receptor alpha (Homo sapiens), sequence (Q07869 whole entry, looked up): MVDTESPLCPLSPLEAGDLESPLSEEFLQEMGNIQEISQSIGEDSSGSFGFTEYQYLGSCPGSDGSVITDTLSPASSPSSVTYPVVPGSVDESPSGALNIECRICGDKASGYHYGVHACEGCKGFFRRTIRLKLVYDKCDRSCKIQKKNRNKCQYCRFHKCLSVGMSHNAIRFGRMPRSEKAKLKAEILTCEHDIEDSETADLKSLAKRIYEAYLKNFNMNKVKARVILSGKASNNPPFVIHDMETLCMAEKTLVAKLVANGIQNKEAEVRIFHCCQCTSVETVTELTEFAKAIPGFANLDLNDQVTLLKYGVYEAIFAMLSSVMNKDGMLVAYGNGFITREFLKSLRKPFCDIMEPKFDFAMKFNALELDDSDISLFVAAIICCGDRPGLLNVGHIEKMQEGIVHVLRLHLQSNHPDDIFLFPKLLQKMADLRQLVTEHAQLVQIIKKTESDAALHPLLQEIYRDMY

ICCc1ccccc1
inactive: Potency [1] | Potency [2] | Potency [3] | activation [4] 3.65% | max response [5] -1.29% | Potency [6] | outcome [7] | Potency [8] | max response [9] 3.37% | max response [10] -14.1%

C=Cc1ccccc1C=C
inactive: Potency [1] | Potency [2] | Potency [3] | activation [4] -0.496% | max response [5] -1.6% | Potency [6] | outcome [7] | Potency [8] | max response [9] 4.89% | max response [10] 3.31%

CC(C)N=C=NC(C)C
inactive: Potency [1] | Potency [2] | Potency [3] | activation [4] -2.05% | max response [5] -2.65% | Potency [6] | outcome [7] | Potency [8] | max response [9] -1% | max response [10] 3.11%

ON=C1CCCCC1
inactive: Potency [1] | Potency [2] | Potency [3] | activation [4] 0.388% | max response [5] 1.6% | Potency [6] | outcome [7] | Potency [8] | max response [10] 1.04%

CC(O)COC(C)(C)C (configuration not stated)
inactive: Potency [1] | Potency [2] | Potency [3] | activation [4] -0.0727% | max response [5] -3.92% | Potency [6] | outcome [7] | Potency [8] | max response [9] 7.93% | max response [10] -14.3%

COCCOC(=O)c1ccccc1C(=O)OCCOC
inactive: Potency [1] | Potency [2] | Potency [3] | activation [4] -0.057% | max response [5] 2.89% | Potency [6] | outcome [7] | Potency [8] | max response [9] 9.02% | max response [10] -2.4%

Cc1ccc(C)c(N)c1
inactive: Potency [1] | Potency [2] | Potency [3] | activation [4] -0.892% | max response [5] 7.66% | Potency [6] | outcome [7] | Potency [8] | max response [10] -4.96%

CC(C)Nc1ccccc1
inactive: Potency [1] | Potency [2] | Potency [3] | activation [4] 0.225% | max response [5] -3.92% | Potency [6] | outcome [7] | Potency [8] | max response [9] -8.81% | max response [10] -1.42%

Cc1cccc([N+](=O)[O-])c1C(=O)O
inactive: Potency [1] | Potency [2] | Potency [3] | activation [4] -0.538% | max response [5] 4.5% | Potency [6] | outcome [7] | Potency [8] | max response [9] 0.554% | max response [10] -0.404%

Nc1cccc(C(F)(F)F)c1
inactive: Potency [1] | Potency [2] | Potency [3] | activation [4] 0.706% and 0.403% | max response [5] -0.773% and -2.14% | Potency [6] | outcome [7] | Potency [8] | max response [9] 1.34% and -3.53% | max response [10] -2.53% and -9.98%

CCCCCCO
inactive: Potency [1] | Potency [2] | Potency [3] | activation [4] -0.44% | max response [5] 6.04% | Potency [6] | outcome [7] | Potency [8] | max response [9] 4.6% | max response [10] 3.47%

Cc1cccc(C(=O)O)c1[N+](=O)[O-]
inactive: Potency [1] | Potency [2] | Potency [3] | activation [4] 1.97% | max response [5] -1.91% | Potency [6] | outcome [7] | Potency [8] | max response [9] 5.5% | max response [10] -1.21%

CCN(Cc1ccccc1)c1ccccc1
inactive: Potency [1] | Potency [2] | Potency [3] | activation [4] 0.346% | max response [5] 3.08% | Potency [6] | outcome [7] | Potency [8] | max response [9] -1.24% | max response [10] -4.87%

Cc1cccc(C)c1O
inactive: Potency [1] | Potency [2] | Potency [3] | activation [4] 0.0984% | max response [5] -7.29% | Potency [6] | outcome [7] | Potency [8] | max response [9] 8.44% | max response [10] 0.15%

OC1CCCC1
inactive: Potency [1] | Potency [2] | Potency [3] | activation [4] -0.947% | max response [5] 1.11% | Potency [6] | outcome [7] | Potency [8] | max response [9] -3.18% | max response [10] 3.74%

CC(C)=CCl
inactive: Potency [1] | Potency [2] | Potency [3] | activation [4] 2.36% | max response [5] 0.634% | Potency [6] | outcome [7] | Potency [8] | max response [9] 14.9% | max response [10] -6.69%

CCOc1cc(OCC)c(C(C)=O)cc1OCC
inactive: Potency [1] | Potency [2] | Potency [3] | activation [4] 3.71% | max response [5] 0.501% | Potency [6] | outcome [7] | Potency [8] | max response [9] 3.21% | max response [10] 0.327%

CO[Si](CCCNCCC[Si](OC)(OC)OC)(OC)OC
inactive: Potency [1] | Potency [2] | Potency [3] | activation [4] -0.757% | max response [5] -5.87% | Potency [6] | outcome [7] | Potency [8] | max response [9] -1.66% | max response [10] 5.64%

CCOc1ccccc1N
inactive: Potency [1] | Potency [2] | Potency [3] | activation [4] -0.265% | max response [5] -0.0098% | Potency [6] | outcome [7] | Potency [8] | max response [9] 12.7% | max response [10] 0.362%

O=C(O)c1ccc(Cl)c(Cl)c1
inactive: Potency [1] | Potency [2] | Potency [3] | max response [5] -5.43% | Potency [6] | outcome [7] | Potency [8] | max response [9] -1.66% | max response [10] 1.65%
